Potency and affinity values are given separately.

The assay deals with Cryptococcus neoformans. The following applies: Concentration 32 ug.mL-1; ASSAY_TEST Inhibition of Fungal Growth; detection method Resazurin; Absorption (OD600-OD570); plate type 384well; NBS; CORNING #3640.
Usually Inhibition stands for the change of the read-out against control, counted positive when it falls. `Cc1ccc(-c2ccc3nn(CC(=O)Nc4cccc(Cl)c4)c(=O)n3n2)cc1C`: the Inhibition is -15.53%.

As to `COc1ccccc1NC(=O)Cn1nc2c3cc(-c4ccc(C)c(C)c4)nn3ccn2c1=O`, the Inhibition is -22.56%.

`CN(C(=O)Cn1nc2nc(Nc3ccc(F)cc3)ccn2c1=O)c1ccccc1`: the Inhibition was -4.67%.

As for `COc1ccccc1NC(=O)Cn1nc2c(Sc3ccccc3)nccn2c1=O`, the Inhibition is -4.93%.

Take `O=C(CSc1nnc2c(=O)n(-c3ccc(F)cc3)ccn12)N1CCN(c2ccccc2F)CC1`: the Inhibition was -7.82%.

In the case of `Cc1ccc(-n2ccn3c(=O)n(Cc4ccccc4Cl)nc3c2=O)cc1C`, the Inhibition is on record as -10.75%.

Consider `C=Cc1ccc(CSc2nnc3c(=O)n(-c4cccc(OC)c4)ccn23)cc1`, for which the Inhibition was -2.41%.

Consider `COc1ccc(Cl)cc1NC(=O)Cn1nc2c3cc(-c4ccc(C)c(C)c4)nn3ccn2c1=O`, for which the Inhibition is -11.29%.

For the compound `COc1cccc(-c2noc(Cn3nc4ccc(-c5ccc(C)c(C)c5)nn4c3=O)n2)c1OC`, the Inhibition was -10.63%.

For `COC(=O)c1cccc(NC(=O)Cn2nc3ccc(-c4ccccc4)nn3c2=O)c1`, the Inhibition is -15.91%.

Turning to `COc1ccc(-c2cc3c4nn(CC(=O)Nc5cc(OC)ccc5OC)c(=O)n4ccn3n2)cc1`, the Inhibition is -25.14%.

As for `CCOc1ccc(-n2ccn3c(SC(C)C(=O)Nc4ccc5c(c4)OCCO5)nnc3c2=O)cc1` (stereo unspecified), the Inhibition is listed as -16.53%.

For `CCCN(C)c1nccn2c(=O)n(CC(=O)Nc3ccc(Br)cc3)nc12`, the Inhibition is on record as -7.69%.

For the compound `CC(C)c1ccc(N(Cc2ccc(Cl)cc2)S(=O)(=O)c2cccn3cnnc23)cc1`, the Inhibition is on record as -6.18%.

Turning to `O=C(Cn1nc2ccc(Sc3ccccc3)nn2c1=O)N1CCN(c2ccc(F)cc2)CC1`, the Inhibition is reported as -5.51%.

As to `COc1ccccc1-n1ccn2c(SCC(=O)Nc3ccc(C)cc3C)nnc2c1=O`, the Inhibition was -10.8%.

In the case of `CCCn1c(=O)c2sccc2n2c(=O)n(Cc3ccc(Cl)cc3)nc12`, the Inhibition is reported as -22.99%.

With `CCCCN(C)c1ccc2nnc(CCc3nc(-c4cc(OC)cc(OC)c4)no3)n2n1`, the Inhibition is -5.17%.

As for `Cc1cc(C)cc(N(Cc2ccc(F)cc2)S(=O)(=O)c2cccn3cnnc23)c1`, the Inhibition is recorded as -10.98%.

For the compound `COc1cc(OC)c(NC(=O)Cn2nc3c(N4CCOCC4)nccn3c2=O)cc1Cl`, the Inhibition is given as -8.41%.

With `COc1cccc(Sc2nc3ccccc3n3c(=O)n(CC(=O)Nc4ccccc4)nc23)c1`, the Inhibition is on record as -26.53%.

`O=C(CSc1nc2ccccc2n2cnnc12)NCc1ccccc1Cl`: the Inhibition is recorded as -14.6%.

Regarding `O=C(CCc1nnc2c(N3CCCCC3)nc3ccccc3n12)NCc1ccc(Br)cc1`, the Inhibition is -23.12%.

Take `COc1ccc(-c2cc3c4nnc(SCC(=O)Nc5ccccc5F)n4ccn3n2)cc1`: the Inhibition is recorded as -26.1%.

With `CCc1ccc(Cn2c(=O)c3sccc3n3c(=O)n(Cc4c(F)cccc4Cl)nc23)cc1`, the Inhibition was -25.59%.

In the case of `Cc1ccc(Sc2ccc3nn(CC(=O)Nc4ccc(Br)c(C)c4)c(=O)n3n2)cc1`, the Inhibition is on record as -8.57%.
